Laboratory results reported in PubChem BioAssay.
The source made the active and inactive calls. Unless noted, no rule for the calls is given here.

Key:
[1] = compounds binding Alexa647 anti-His antibody – biochemical, small-molecule microarray, 635 nm fluorescence, artefact control for SMM control protein annotation, primary screen (AID 1128); details: higher = more signal;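 also: score merges feature fluorescence with signal-to-noise for each printed compound spot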
[2] = tested on: Human papillomavirus type 1a E7 protein (residues 1-88); assay: HPV1a E7 small-molecule binders, primary screen, biochemical, small-molecule microarray, residues 1-88, 635 nm (AID 1129); details: small-molecule microarray binding, fluorescence 635 nm; higher = more signal
[3] = molecular target: Focal adhesion kinase 1 (Homo sapiens) (UniProt Q05397); assay: PTK2 protein binding on printed compound slides – biochemical, small-molecule microarray, 635/667 nm fluorescence, BSA, DTT, primary screen (AID 1130); details: 635 nm fluorescence, higher = more signal;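 also: composite of spot emission at 667 nm and signal to noise over triplicate slides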
[4] = tested on: Fibrinogen (Alexa647-labelled); assay: Alexa647-fibrinogen binding to printed small molecules – biochemical, small-molecule microarray, 635/667 nm fluorescence, artefact control for SMM control-protein annotation, profiling panel (AID 1131); details: fibrinogen-A647 binding fluorescence, higher = more signal;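 also: z-score merges 667 nm fluorescence with per-spot signal-to-noise over triplicate slides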
[5] = molecular target: Follistatin (Homo sapiens) (UniProt P19883); assay: FST protein binding to printed compounds – biochemical, small-molecule microarray, 635/667 nm fluorescence, primary screen (AID 1132); details: 635 nm fluorescence, higher = more signal
[6] = molecular target: Fibroblast growth factor 2 (Homo sapiens) (UniProt P09038); assay: basic fibroblast growth factor binding to printed compounds – biochemical, small-molecule microarray, 635/667 nm fluorescence, primary screen (AID 1133); details: FGF2, fluorescence 635/667, higher = more signal
[7] = JC-1 mitochondrial potential readout, lung cancer cells – cell-based, A549, JC-1 fluorescence, basal, 24 h, 100 nL, profiling panel (AID 1138); details: higher = more signal;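 also: A549 lung adenocarcinoma cells under basal conditions with no added stimulus; test concentration not given here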
Lefty1 = Lefty1 protein binding to printed compounds – biochemical, small-molecule microarray, 635/667 nm fluorescence, primary screen (AID 1139); details: fluorescence 635/667, higher = more signal
[8] = tested on: wheat germ agglutinin (Triticum aestivum), Alexa647-labelled; assay: Alexa647-WGA lectin binding to printed small molecules – biochemical, small-molecule microarray, 635/667 nm fluorescence, artefact control for SMM control-protein annotation, profiling panel (AID 1140); details: WGA-A647 binding, 635 nm fluorescence, higher = more signal;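 also: score merges 667 nm feature emission with signal to noise over triplicate slides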
[9] = molecular target: Luciferin 4-monooxygenase (Photinus pyralis) (UniProt P08659); assay: inhibition of purified Photinus pyralis luciferase – biochemical, luminescence, purified enzyme, 2006 set, primary screen (AID 1141); details: purified firefly luciferase, SteadyGlo luminescence, 30 min; higher = more signal, called active from +8 up or from −8 down;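 also: cell-free assay with purified firefly luciferase at 100 ng per well in PBS; test concentration not given here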
[10] = tested on: Wnt5a (protein binding on small-molecule microarray); assay: small molecules binding Wnt5a protein – biophysical, small-molecule microarray, 635/667 nm fluorescence, primary screen (AID 1142); details: 635 nm fluorescence, higher = more signal;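 also: fluorescence read at 667 nm with signal to noise per printed feature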
[11] = ATP-based viability of Huh7 replicon cells – cell-based, CellTiter-Glo luminescence, basal, 48 h, cytotoxicity control for HCV replication inhibitor project, primary screen (AID 1143); details: higher = more signal, called active from +8 up or from −8 down;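 also: Huh7 hepatoma cells carrying a hepatitis C replication reporter with no stimulus; test concentration not given here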
[12] = Pseudomonas biofilm growth suppression – PAO1 strain, BacTiter-Glo luminescence, LB-PBS, primary screen (AID 1144); details: P. aeruginosa PAO1 biofilm, 12 h, higher = more signal
[13] = basal CRE-LacZ reporter activity in PC12 – cell-based, unstimulated, primary screen (AID 1145); details: no forskolin, luminescence, 4.5 h, higher = more signal, called active from +8 up or from −8 down
[14] = forskolin-driven CRE-LacZ activity in PC12 – cell-based, CRE-LacZ reporter, forskolin-stimulated, primary screen (AID 1146); details: luminescence, 4.5 h, higher = more signal, called active from +8 up or from −8 down;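 also: PC12 cells with 6xCRE LacZ reporter stimulated by forskolin 10 µM; beta-galactosidase reporter signal reflecting CREB driven transcription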
[15] = molecular target: Streptavidin (Streptomyces avidinii) (UniProt P22629); assay: compounds binding control protein streptavidin – biophysical, small-molecule microarray, 635/667 nm fluorescence, artefact control for SMM compound annotation, primary screen (AID 1147); details: higher = more signal;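 also: signal reflects streptavidin binding to arrayed compounds as a control protein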
[16] = probe aInhba binding on compound microarray – biochemical, small-molecule microarray, 635/667 nm fluorescence, primary screen (AID 1148); details: higher = more signal;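 also: score merges 667nm spot fluorescence with signal-to-noise for antibody binding to printed compounds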
Torsin-1A (Homo sapiens) [17] = molecular target: Torsin-1A (Homo sapiens) (UniProt O14656); assay: TOR1A wild-type binding on microarray – cell lysate, small-molecule microarray, lysate, 635/667 nm, primary screen (AID 1149); details: COS7 hTOR1A-WT lysate, 635 nm fluorescence, higher = more signal
Torsin-1A (Homo sapiens) [18] = molecular target: Torsin-1A (Homo sapiens) (UniProt O14656); assay: torsin A mutant lysate binding on microarrays – cell lysate, small-molecule microarray, COS7 lysate, 635/667 nm fluorescence, primary screen (AID 1150); details: COS7 hTOR1A mutant lysate, 635 nm fluorescence, higher = more signal;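 also: score pools 667 nm emission and signal to noise measuring lysate protein binding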
[19] = tested on: Sonic hedgehog protein (Shh); assay: Sonic hedgehog microarray binding compounds – biochemical, small-molecule microarray, 635/667 nm fluorescence, primary screen (AID 1151); details: 635 nm fluorescence, higher = more signal;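 also: Shh protein binding to compounds spotted on small-molecule microarray slides; score combines spot fluorescence intensity with signal-to-noise across triplicate slides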

Chain of Fibroblast growth factor 2 (Homo sapiens) (P09038 whole entry, looked up): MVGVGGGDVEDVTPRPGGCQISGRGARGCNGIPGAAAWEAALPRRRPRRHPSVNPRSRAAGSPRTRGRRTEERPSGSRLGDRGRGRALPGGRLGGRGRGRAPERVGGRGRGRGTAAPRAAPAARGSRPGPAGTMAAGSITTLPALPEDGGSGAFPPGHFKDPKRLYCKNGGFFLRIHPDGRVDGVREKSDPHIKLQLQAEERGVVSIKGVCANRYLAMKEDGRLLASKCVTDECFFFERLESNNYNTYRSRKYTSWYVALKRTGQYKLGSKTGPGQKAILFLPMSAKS
Chain of Torsin-1A (Homo sapiens) (O14656 whole entry, looked up): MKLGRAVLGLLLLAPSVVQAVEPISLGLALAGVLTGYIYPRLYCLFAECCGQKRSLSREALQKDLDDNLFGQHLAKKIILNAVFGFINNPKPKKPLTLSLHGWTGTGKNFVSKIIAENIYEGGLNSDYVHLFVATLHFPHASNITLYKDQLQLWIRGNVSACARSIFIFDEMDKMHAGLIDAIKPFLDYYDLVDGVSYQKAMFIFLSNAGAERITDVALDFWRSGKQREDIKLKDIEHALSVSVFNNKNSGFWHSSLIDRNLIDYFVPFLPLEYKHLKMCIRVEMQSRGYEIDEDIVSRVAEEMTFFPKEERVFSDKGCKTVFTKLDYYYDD
Chain of Follistatin (Homo sapiens) (P19883 whole entry, looked up): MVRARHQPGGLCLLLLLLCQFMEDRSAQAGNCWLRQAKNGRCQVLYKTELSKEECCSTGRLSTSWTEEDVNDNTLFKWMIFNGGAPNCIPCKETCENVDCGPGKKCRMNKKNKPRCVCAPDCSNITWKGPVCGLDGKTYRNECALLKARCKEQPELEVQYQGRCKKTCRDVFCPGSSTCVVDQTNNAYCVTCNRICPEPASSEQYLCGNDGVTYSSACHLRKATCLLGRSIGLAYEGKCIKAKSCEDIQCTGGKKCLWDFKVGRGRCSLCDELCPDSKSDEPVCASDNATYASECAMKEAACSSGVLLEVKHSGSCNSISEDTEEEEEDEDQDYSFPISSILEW
Chain of Focal adhesion kinase 1 (Homo sapiens) (Q05397 whole entry, looked up): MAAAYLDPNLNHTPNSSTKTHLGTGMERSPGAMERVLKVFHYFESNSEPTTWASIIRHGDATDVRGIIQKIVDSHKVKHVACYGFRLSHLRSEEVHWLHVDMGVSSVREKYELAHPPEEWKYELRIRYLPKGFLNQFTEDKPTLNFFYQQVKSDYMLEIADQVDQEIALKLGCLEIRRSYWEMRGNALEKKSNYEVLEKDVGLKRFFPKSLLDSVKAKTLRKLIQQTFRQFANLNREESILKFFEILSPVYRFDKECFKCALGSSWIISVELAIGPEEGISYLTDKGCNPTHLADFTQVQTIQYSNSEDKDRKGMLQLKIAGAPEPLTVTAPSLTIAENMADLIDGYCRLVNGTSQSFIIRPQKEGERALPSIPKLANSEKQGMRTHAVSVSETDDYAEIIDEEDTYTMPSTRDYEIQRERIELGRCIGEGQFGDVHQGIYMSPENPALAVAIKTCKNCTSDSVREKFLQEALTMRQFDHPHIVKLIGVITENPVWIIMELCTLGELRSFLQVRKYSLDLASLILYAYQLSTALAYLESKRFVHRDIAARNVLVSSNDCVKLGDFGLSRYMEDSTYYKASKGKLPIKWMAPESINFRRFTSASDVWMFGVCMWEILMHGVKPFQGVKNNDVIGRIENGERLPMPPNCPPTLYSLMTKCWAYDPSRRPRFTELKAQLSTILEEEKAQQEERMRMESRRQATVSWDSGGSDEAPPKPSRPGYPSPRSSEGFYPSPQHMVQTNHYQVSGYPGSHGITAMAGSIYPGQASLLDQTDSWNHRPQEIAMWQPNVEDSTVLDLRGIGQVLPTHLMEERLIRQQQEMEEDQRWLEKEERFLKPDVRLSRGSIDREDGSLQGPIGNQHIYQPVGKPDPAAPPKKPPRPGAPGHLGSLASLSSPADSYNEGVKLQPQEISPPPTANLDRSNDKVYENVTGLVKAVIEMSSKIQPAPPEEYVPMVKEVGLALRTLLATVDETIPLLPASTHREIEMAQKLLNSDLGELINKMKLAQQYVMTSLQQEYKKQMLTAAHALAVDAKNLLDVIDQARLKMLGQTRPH
Chain of Streptavidin (Streptomyces avidinii) (P22629 whole entry, looked up): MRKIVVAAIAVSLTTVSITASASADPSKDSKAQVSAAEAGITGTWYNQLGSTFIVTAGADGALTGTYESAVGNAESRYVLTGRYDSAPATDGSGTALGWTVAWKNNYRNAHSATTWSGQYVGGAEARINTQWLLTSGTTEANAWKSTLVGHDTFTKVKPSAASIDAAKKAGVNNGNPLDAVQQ
Chain of Luciferin 4-monooxygenase (Photinus pyralis) (P08659 whole entry, looked up): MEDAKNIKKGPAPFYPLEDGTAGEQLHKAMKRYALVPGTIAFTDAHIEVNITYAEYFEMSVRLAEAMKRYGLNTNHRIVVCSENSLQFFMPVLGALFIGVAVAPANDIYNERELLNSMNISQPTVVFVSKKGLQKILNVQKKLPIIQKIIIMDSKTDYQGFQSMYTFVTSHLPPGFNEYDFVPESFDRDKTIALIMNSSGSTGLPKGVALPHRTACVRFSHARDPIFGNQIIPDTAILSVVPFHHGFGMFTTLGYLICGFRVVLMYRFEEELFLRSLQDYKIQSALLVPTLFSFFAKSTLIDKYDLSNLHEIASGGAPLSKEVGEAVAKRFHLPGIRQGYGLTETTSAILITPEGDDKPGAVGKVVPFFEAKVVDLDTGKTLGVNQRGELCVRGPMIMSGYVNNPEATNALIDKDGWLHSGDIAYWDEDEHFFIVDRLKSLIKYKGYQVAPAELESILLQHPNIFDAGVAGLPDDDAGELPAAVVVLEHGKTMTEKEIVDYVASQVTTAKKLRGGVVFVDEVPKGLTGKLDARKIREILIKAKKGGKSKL

| SMILES | composite z-score [1] | composite z-score [2] | composite z-score [3] | composite z-score [4] | composite z-score [5] | composite z-score [6] | z-score [7] | composite z-score (Lefty1) | composite z-score [8] | z-score [9] | composite z-score [10] | z-score [11] | z-score [12] | z-score [13] | z-score [14] | composite z-score [15] | composite z-score [16] | composite z-score (Torsin-1A (Homo sapiens) [17]) | composite z-score (Torsin-1A (Homo sapiens) [18]) | composite z-score [19] |
| --- | --- | --- | --- | --- | --- | --- | --- | --- | --- | --- | --- | --- | --- | --- | --- | --- | --- | --- | --- | --- |
| O=C1OCCC/C=C\[C@H]2OC34C=CCN(CCN5CCOCC5)C(=O)[C@H]3N(CCO)C(=O)[C@@H]4C12 (stereo not given in full) | 2.47 | -1.64 | -0.3 | -0.786 | -0.981 | -0.322 | -1.08 | -1.57 | -0.365 | 0.634 (inactive) | -0.425 | 0.364 (inactive) | 0.145 (inactive) | -0.342 (inactive) | 0.0806 (inactive) | -0.671 | -0.203 | -0.176 | -0.506 | -0.703 |
| CC1(C)C(=O)C(c2ccccc2)=C2CN3C(=O)N(CCc4ccccc4)C(=O)C3(Cc3ccccc3)C=C21 (stereo not given) | 0.323 | 1.14 | 0.369 | 0.119 | 0.552 | -0.492 | 0.19 | -0.378 | 1.03 | 0.245 (inactive) | 0.114 | -1.13 (inactive) | -0.741 (inactive) | 0.576 (inactive) | 0.15 (inactive) | 0.982 | 0.134 | 0.736 | -0.244 | -1.07 |
| CN1C(=O)C2C=CC(C(O)C=Cc3ccc([N+](=O)[O-])cc3)N(N3CCCCC3)C2C1=O (stereo not given) | 1.25 | 1.2 | 0.518 | 0.966 | 1.4 | 0.544 | 0.39 | 0.393 | 1.28 | -1.79 (inactive) | 1.32 | 0.795 (inactive) | 0.287 (inactive) | -0.519 (inactive) | 0.855 (inactive) | 2.09 | 1.22 | 0.704 | 0.451 | 0.909 |
| C=CCN1Cc2ccccc2C[C@@]2(COC(c3ccc(OCCCO)cc3)=N2)C1=O | 0.131 | 1.2 | 0.92 | 0.526 | 1.15 | 0.788 | 1.67 | 0.374 | 0.41 | -1.62 (inactive) | 0.253 | -2.99 (inactive) | -0.547 (inactive) | 3.21 (inactive) | -1.41 (inactive) | 0.112 | 0.185 | 0.729 | 0.827 | 0.521 |
| O=C1[C@H]2C=C(Br)[C@H](C[C@@H]2OCCOCCO)[C@@]12CO2 | 0.141 | 0.314 | -0.0415 | 0.138 | -0.864 | 0.179 | -0.271 | 0.199 | -0.0695 | 0.582 (inactive) | 0.268 | 0.808 (inactive) | 0.199 (inactive) | -1.23 (inactive) | 1.6 (inactive) | 0.138 | -0.118 | -0.428 | -0.385 | 0.0806 |
| COCCn1c(C(=O)N2CCCC2)cc2c1C[C@H]1CN(C(=O)c3ccccc3)[C@@](Cc3ccc(OC)cc3)(C(=O)OC)[C@@H]21 | 2.34 | 1.02 | 1.89 | 0.632 | 0.417 | -0.552 | 0.766 | -0.0277 | 1.06 | 0.438 (inactive) | 0.644 | -1.54 (inactive) | -0.2 (inactive) | -0.751 (inactive) | 0.699 (inactive) | 2.01 | 0.739 | -0.141 | 1.29 | -0.89 |
| C=C(C(=O)CC[C@@H](OC(=O)c1cccnc1)c1ccc(CO)o1)C(C)C | -0.403 | 0.799 | 0.113 | 0.82 | 1.26 | 1.1 | 0.288 | 1.56 | 0.187 | -1.96 (inactive) | 0.27 | 0.184 (inactive) | 0.228 (inactive) | 0.48 (inactive) | -0.135 (inactive) | 0.156 | 0.209 | 0.787 | 0.584 | 1.75 |
| C[N+](C)(C)CCCCNC(=O)[C@H]1C[C@H]2C(=O)N3CCC[C@H]3C(=O)N2[C@H]1c1ccc(O)cc1 | 2.67 | -0.0698 | 0.446 | 0.228 | 1.46 | 1.81 | -0.515 | 1.49 | 0.282 | -0.679 (inactive) | 0.554 | -0.102 (inactive) | 0.014 (inactive) | -0.821 (inactive) | -0.512 (inactive) | 0.319 | -0.164 | 1.84 | 1.66 | 1.86 |
| C[C@]1(C(=O)NCC(F)(F)F)c2ccccc2C(=O)N(Cc2cc(F)cc(C(F)(F)F)c2)[C@H]1c1ccc(CO)cc1 | -0.99 | 0.105 | -0.0984 | 0.0953 | 1.24 | 0.261 | -1.8 | -0.273 | -0.0396 | 0.408 (inactive) | 0.0343 | -4.86 (inactive) | -0.704 (inactive) | 0.324 (inactive) | 0.486 (inactive) | -0.388 | -0.128 | 0.135 | 0.527 | 0.394 |
| C=CCC(OC(C)=O)[C@@H]1[C@@H](N(Cc2ccc(-c3ccccc3)cc2)C(=O)c2ccc(C)cc2)c2cc(OCCCO)ccc2N1C(=O)Cc1ccc(OC)cc1 (stereo not given in full) | -0.109 | -0.33 | -0.026 | 0.386 | 0.534 | -0.177 | 1.85 | 0.0835 | 0.115 | -1.58 (inactive) | -0.0283 | -0.536 (inactive) | 0.307 (inactive) | 0.904 (inactive) | 0.429 (inactive) | 1.36 | -0.101 | -0.691 | -0.0431 | 0.726 |
